# Measurements published in PubChem BioAssay (NCATS).
# Results filed as inconclusive are left out. Where a call stands in place of a potency, no number is given. The source made the active and inactive calls. Unless noted, the call rests on the fitted dose curve; in most records, active means well fitted curve in the direction sought with a large enough effect; inconclusive means small, poorly fitted or top-dose-only effect, or another doubt; inactive means no such curve, though single readings can be large; an effect the other way counts as inactive or inconclusive.
# What was measured:
# [1] = High Content Imaging Cell-Based qHTS for Inhibitors of the mTORC1 Signaling Pathway in MEF Cells (AID 2667);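 further: Tsc2-/- p53-/- MEFs stably re-expressing wild-type Tsc2 exposed 24 h; series mostly up to about 38 µM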
# Summary of the method: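 WT MEFs (Tsc2-/-, p53-/- re-expressing Tsc2), in DMEM + 10% FBS, were treated with compound for 24 h at 37 C. Cells were then fixed and stained for phospho-rpS6 Ser235/236 with propidium iodide as cell count. Values are % positive cells, with thresholds set against rapamycin-treated cells.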
# [2] = Cytometry Cell-Based qHTS for Inhibitors of the mTORC1 Signaling Pathway in MEF cells (AID 2668);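 further: Tsc2-/- p53-/- mouse embryonic fibroblasts stably re-expressing wild-type Tsc2; percent cells positive for phospho-rpS6 Ser235/236 relative to propidium iodide stain; series mostly up to about 38 µM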
# Summary of the method: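 MEFs (Tsc2-/-, p53-/- stably expressing WT Tsc2) treated 24 h at 37 degree Celsius, fixed, stained with Alexa-488 anti-phospho-rpS6 Ser235/236 and propidium iodide; Acumen laser scanning. Reported as % positive cells, phospho-S6 normalized to PI.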
# [3] = target: Ubiquitin carboxyl-terminal hydrolase 2 (Homo sapiens) (UniProt O75604); experiment: qHTS Validation Assay for Inhibitors of Ubiquitin-specific Protease USP2a Using CHOP2 as the Reporter (AID 463106)
# Summary of the method: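 USP2 core (10 nM final) was preincubated with compound 30 min at RT in pH 8.0 Tris/CaCl2/beta-ME/CHAPS buffer. Ub-CHOP2 and reporter substrate (25 nM final each) were then added, with fluorescence (Ex 485/Em 531) read after 60 min. Data were normalized to NEM full inhibition and fitted to concentration-response curves.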
# [4] = target: DNA polymerase III PolC-type (Bacillus subtilis (strain 168)) (UniProt P13267); experiment: qHTS Validation Assay for the Inhibitors of DNA Replication in Gram-Positive Bacteria (AID 485295);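 further: PicoGreen fluorescence of double-stranded DNA made on primed circular M13 template; series mostly up to about 57 µM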
# Summary of the method: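 Reconstituted B. subtilis Pol III holoenzyme (PolC, beta clamp, SSB, primase) preincubated with compound, then M13Gori single-stranded circular template with dNTPs/NTPs added; room temperature reaction. Stopped with EDTA/PicoGreen; dsDNA fluorescence read, EDTA as full-inhibition control.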
# [5] = target: Tumor susceptibility gene 101 protein (Homo sapiens) (UniProt Q99816); experiment: qHTS Validation Assay for Iinhibitors of HIV-1 Budding by Blocking the Interaction of PTAP/TSG101 (AID 485342; calls by dose curve)
# Summary of the method: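 Tsg101 binding domain (10 uM) with FITC-labeled PTAP peptide (50 nM) in HEPES pH 7.5 buffer, 20 min at r.t. with compounds. Binding measured by fluorescence polarization.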
# [6] = qHTS Validation Assay to Find Inhibitors of Chronic Active B-Cell Receptor Signaling (AID 485345; active means well fitted curve in the direction sought with a large enough effect in the main read-out, with a control signal flat, not every such curve was filed as active)
# Summary of the method: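 TMD8 ABC-DLBCL cells stably carrying doxycycline-inducible IkappaBalpha–green luciferase fusion plus unfused red luciferase; compounds 46 uM to 3 nM, 4 h at 37C with doxycycline. Corrected green/red luminescence ratio normalized to 10 uM MG-132 and basal cell wells; curves fitted.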
# [7] = target: Beta-2 adrenergic receptor (Homo sapiens) (UniProt P07550); experiment: qHTS validation assay of beta-arrestin-biased ligands of beta2-adrenergic receptor (AID 485366)
# Summary of the method: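 Arrestin-recruitment (Tango) reporter: ligand-bound beta2-AR recruits beta-arrestin, releasing tTA, which upregulates luciferase. Titrations of up to 46 microM incubated 18 hr at 37 degrees C before luminescent readout.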
# [8] = target: Thioredoxin reductase 1, cytoplasmic (Rattus norvegicus) (UniProt O89049); experiment: qHTS Assay for Substrates of Mammalian Selenoprotein Thioredoxin Reductase 1 (TrxR1) (AID 488772);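 further: NADPH fluorescence in the first read after selenite addition and not the 8 min delta; series mostly up to about 57 µM; a drop in NADPH fluorescence below the no-compound background marks a TrxR1 substrate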
# Summary of the method: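 Quantitative HTS in Tris-HCl buffer at pH 7.5 with EDTA and Tween-20, using rat TrxR1, 400 uM NADPH and 400 uM selenite (final). A fall in initial NADPH fluorescence relative to background marked substrate behaviour.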
# [9] = target: Thioredoxin reductase 1, cytoplasmic (Rattus norvegicus) (UniProt O89049); experiment: qHTS Assay for Inhibitors of Mammalian Selenoprotein Thioredoxin Reductase 1 (TrxR1) (AID 488773); conditions: Potency: inhibition;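 further: drop in NADPH fluorescence over an 8 min run after selenite addition; series mostly up to about 57 µM; nearly all actives have a fitted effect of over 40% in size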
# Summary of the method: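 Steps: enzyme (90 nM) plus NADPH (400 uM final), 5 min at ~22 deg C; compound added, 15 min; selenite (400 uM final) added; fluorescence followed for 8 min. Concentration-response curves derived from the normalized delta values.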
# [10] = target: Flap endonuclease 1 (Homo sapiens) (UniProt P39748); experiment: qHTS Validation Assay for the Inhibitors of Human Flap endonuclease 1 (FEN1) (AID 488816)
# Summary of the method: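 Human FEN1 (10 nM) preincubated 15 min at room temperature with compounds, then flap DNA substrate added at 50 nM final. Fluorescence read at 0 and 15 min; concentration-response fitted with four-parameter Hill equation.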
# [11] = target: M-phase phosphoprotein 8 (Homo sapiens) (UniProt Q99549); experiment: qHTS Validation Assay for Inhibitors for MPP8 Chromodomain Interactions with Methylated Histone Tails (AID 488949); further: nearly all actives have a fitted effect of over 55% in size; further: potency means the concentration at half of the fitted maximal effect
# Summary of the method: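 MPP8 (50 nM) was pre-bound to 50 nM biotinylated H3(1-18)K9me3 peptide in PBS pH 7.4 with 0.01% Tween-20. Compounds were then added for 30 min at room temperature, and complex disruption was read by AlphaScreen with streptavidin donor and nickel-chelate acceptor beads.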
# [12] = target: Chromobox protein homolog 1 (Homo sapiens) (UniProt P83916); experiment: qHTS Validation Assay for Inhibitors of HP1-beta Chromodomain Interactions with Methylated Histone Tails (AID 488953); further: nearly all actives have a fitted effect of over 50% in size; further: potency means the concentration at half of the fitted maximal effect
# Summary of the method: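 50 nM HP1-beta + 50 nM biotin-H3(1-18)K9me3, PBS pH 7.4, 0.01% Tween-20, 30 min RT; compound added, 30 min RT; AlphaScreen beads 10 ug/mL final, 30 min dark; luminescence read.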
# [13] = target: Methanococcus maripaludis chaperonin (MmCpn) (UniProt Q6LX38); experiment: High-Throughput Screening for Modulators of Cytosolic Chaperonin Activity: MmCpn Primary Screen (AID 488978);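 further: 50 nM MmCpn enzyme hydrolysing 30 µM ATP at 37 °C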
# Summary of the method: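 MmCpn at 50 nM final was preincubated 5 min at RT with compound. ATP was then added at 30 uM final for 10 min at 37 C. ADP formed was detected by Transcreener HTRF (665/590 nm).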
# [14] = target: D(1A) dopamine receptor (Homo sapiens) (UniProt P21728); experiment: HTS Assay for Allosteric Agonists of the Human D1 Dopamine Receptor: Primary Screen for Agonists (AID 488981)
# Summary of the method: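 Tetracycline-induced HEK293 Trex D1 cells with forced coupling to calcium, loaded with no-wash calcium dye; kinetic fluorescence read 180 s after compound addition for agonism, then a further 180 s after an EC20 dopamine challenge for potentiation.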
# [15] = target: ATP-dependent 6-phosphofructokinase (Trypanosoma brucei brucei) (UniProt O15648); experiment: qHTS Validation Assay to Find Inhibitors of T. brucei phosphofructokinase (AID 485368); conditions: outcome: dose series up to 57.5 µM
# Summary of the method: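 Steps: substrate mix (0.5 mM F6P, 0.1 mM ATP, MgCl2, TEA pH 8.0); compound; 1.25 nM T. brucei PFK; 45 min RT; ATP depletion 10 min; ADP-to-ATP detection 10 min; luminescence read; curve fitting and classification.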
# [16] = Validation screen for small molecules that induce DNA re-replication in MCF 10A normal breast cells (AID 463097); further: nearly all actives have a fitted effect of over 60% in size; further: potency means the concentration at half of the fitted maximal effect
# Summary of the method: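 MCF 10A cells exposed to compound 48 hr at 37 C, 5% CO2, then Hoechst-stained 40 min. Laser-scanning imaging of nuclear DNA content (405 nm ex, 500-530 nm em); re-replication scored as rise in nuclei with elevated fluorescence intensity.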
# [17] = target: Thyrotropin receptor (Homo sapiens) (UniProt P16473); experiment: qHTS Assay for Antagonists of the Thyroid Stimulating Hormone Receptor (AID 488980); further: series mostly up to about 58 µM
# Summary of the method: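 TSHR-transfected HEK293 cells (2000/well) in HEPES-buffered HBSS with 70 uM RO 20-1724 were stimulated with 4 nM TSH (EC80, final) in the presence of compound. cAMP was measured by HTRF competition after lysis and 30 min at RT.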
# [18] = Quantitative high throughput screen for delayed death inhibitors of the malarial parasite plastid, 96 hour incubation (AID 488745); further: nearly all actives have a fitted effect of over 70% in size; further: potency means the concentration at half of the fitted maximal effect
# Summary of the method: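 Infected erythrocytes were added to compound in Albumax-supplemented RPMI 1640 at 0.1% parasitemia and 2% hematocrit (final), incubated 96 h at 37 C under 5% CO2, then luciferase reagent was added and luminescence measured.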
# [19] = Quantitative high throughput screen for delayed death inhibitors of the malarial parasite plastid, 48 hour incubation (AID 488752); further: nearly all actives have a fitted effect of over 65% in size; further: potency means the concentration at half of the fitted maximal effect
# Summary of the method: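 Readout is firefly luciferase luminescence from a reporter integrated into the parasite genome, with lower signal taken as inhibited growth. Infected red cells (0.1% parasitemia, 2% hematocrit final) are cultured with compound for one 48 h cycle at 37 C.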
# [20] = target: Transient receptor potential cation channel subfamily V member 1 (Homo sapiens) (UniProt Q8NER1); experiment: HTS Assay for Compounds that Act as Enhancers of the Vanilloid Receptor 1 (AID 488979)
# Summary of the method: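 TRPV1 cells loaded with Fluo-8 calcium dye; compound added and Ca2+ signal (ex 480/em 520 nm) followed 3 min, then capsaicin at EC20 added and read 2 more min to detect enhancement.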
# Chain of Chromobox protein homolog 1 (Homo sapiens) (P83916 whole entry, looked up): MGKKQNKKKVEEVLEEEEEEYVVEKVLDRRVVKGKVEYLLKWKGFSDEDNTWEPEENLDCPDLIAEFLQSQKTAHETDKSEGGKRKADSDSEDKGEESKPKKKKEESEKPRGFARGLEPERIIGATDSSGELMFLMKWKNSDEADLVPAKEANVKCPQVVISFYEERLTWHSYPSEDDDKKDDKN
# Chain of Flap endonuclease 1 (Homo sapiens) (P39748 whole entry, looked up): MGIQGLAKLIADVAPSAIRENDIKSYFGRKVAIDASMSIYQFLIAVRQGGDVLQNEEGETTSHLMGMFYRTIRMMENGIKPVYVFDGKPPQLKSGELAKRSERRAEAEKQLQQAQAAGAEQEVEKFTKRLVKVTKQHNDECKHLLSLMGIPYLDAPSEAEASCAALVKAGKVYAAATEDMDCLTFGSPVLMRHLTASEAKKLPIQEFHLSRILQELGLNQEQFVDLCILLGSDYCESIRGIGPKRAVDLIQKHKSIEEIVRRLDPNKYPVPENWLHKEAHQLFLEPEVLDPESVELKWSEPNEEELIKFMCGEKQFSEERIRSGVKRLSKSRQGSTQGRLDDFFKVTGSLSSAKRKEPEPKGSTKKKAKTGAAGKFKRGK
# Chain of Transient receptor potential cation channel subfamily V member 1 (Homo sapiens) (Q8NER1 whole entry, looked up): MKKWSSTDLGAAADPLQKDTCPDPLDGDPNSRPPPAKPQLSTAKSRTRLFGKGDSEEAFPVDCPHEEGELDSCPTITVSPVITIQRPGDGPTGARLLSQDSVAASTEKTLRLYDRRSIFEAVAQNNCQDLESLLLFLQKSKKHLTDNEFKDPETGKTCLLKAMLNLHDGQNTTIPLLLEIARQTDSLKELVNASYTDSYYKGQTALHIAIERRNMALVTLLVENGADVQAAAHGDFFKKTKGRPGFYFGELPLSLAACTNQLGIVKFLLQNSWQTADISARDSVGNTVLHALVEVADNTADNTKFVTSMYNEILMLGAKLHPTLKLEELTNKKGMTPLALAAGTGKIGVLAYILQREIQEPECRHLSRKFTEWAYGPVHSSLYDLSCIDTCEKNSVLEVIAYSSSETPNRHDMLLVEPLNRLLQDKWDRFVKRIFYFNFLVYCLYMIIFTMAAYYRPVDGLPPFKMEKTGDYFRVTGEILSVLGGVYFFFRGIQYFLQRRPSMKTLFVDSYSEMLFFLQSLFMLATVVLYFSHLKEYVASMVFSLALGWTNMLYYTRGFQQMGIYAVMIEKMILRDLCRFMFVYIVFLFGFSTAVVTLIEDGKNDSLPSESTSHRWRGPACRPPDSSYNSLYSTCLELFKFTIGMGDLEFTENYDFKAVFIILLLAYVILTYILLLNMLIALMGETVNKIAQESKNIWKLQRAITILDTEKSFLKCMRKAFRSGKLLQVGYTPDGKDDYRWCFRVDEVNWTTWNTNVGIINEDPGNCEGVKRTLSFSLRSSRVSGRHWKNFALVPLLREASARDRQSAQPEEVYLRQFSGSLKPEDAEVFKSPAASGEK
# Chain of DNA polymerase III PolC-type (Bacillus subtilis (strain 168)) (P13267 whole entry, looked up): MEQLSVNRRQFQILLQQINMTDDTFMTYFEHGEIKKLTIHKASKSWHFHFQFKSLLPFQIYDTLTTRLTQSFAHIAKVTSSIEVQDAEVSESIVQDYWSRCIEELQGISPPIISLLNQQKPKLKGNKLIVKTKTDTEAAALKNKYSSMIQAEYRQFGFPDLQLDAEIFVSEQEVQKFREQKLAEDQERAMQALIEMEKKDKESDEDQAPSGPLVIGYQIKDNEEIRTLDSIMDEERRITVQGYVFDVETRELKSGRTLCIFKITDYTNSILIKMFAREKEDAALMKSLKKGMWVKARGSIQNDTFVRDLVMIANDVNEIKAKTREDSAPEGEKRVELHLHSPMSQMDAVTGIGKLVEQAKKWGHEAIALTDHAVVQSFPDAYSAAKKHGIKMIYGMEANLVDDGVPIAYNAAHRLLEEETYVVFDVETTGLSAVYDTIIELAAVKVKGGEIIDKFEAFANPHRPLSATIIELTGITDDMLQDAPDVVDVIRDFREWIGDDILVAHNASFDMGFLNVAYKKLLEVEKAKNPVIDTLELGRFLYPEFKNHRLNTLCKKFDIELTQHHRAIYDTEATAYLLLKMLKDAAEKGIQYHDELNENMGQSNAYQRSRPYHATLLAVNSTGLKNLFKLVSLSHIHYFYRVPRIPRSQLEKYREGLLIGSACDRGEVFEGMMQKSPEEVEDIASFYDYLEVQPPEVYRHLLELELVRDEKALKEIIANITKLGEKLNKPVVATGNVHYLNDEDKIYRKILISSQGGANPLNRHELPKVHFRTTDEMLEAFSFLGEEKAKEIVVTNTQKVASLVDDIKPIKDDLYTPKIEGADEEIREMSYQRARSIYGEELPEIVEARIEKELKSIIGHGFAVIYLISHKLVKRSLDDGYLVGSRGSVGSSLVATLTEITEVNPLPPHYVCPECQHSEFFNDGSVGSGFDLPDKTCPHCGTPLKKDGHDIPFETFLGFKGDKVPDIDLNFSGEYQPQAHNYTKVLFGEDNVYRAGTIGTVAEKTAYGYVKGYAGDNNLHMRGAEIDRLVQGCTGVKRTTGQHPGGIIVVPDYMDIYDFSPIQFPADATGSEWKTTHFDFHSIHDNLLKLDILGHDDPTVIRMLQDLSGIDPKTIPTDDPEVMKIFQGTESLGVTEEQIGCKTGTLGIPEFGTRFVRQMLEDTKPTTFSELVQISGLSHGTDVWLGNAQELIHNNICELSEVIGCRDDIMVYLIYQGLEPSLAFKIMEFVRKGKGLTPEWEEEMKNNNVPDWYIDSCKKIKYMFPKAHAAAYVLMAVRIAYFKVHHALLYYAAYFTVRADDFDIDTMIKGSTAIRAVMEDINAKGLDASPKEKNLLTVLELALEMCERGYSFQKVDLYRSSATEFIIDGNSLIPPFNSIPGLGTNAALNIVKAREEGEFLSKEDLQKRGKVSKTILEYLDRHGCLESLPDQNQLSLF
# Chain of Tumor susceptibility gene 101 protein (Homo sapiens) (Q99816 whole entry, looked up, the tested form may be a part): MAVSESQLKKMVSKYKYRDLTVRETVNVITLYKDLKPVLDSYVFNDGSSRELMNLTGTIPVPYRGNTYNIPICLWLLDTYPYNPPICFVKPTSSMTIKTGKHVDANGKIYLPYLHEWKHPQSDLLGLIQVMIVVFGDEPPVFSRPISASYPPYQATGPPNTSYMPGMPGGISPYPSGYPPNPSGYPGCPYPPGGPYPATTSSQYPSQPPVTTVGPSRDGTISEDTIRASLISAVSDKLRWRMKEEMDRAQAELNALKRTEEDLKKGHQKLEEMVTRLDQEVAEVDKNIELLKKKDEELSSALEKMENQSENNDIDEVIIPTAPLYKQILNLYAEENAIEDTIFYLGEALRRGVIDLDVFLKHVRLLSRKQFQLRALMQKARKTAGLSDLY
# Chain of Thioredoxin reductase 1, cytoplasmic (Rattus norvegicus) (O89049 whole entry, looked up): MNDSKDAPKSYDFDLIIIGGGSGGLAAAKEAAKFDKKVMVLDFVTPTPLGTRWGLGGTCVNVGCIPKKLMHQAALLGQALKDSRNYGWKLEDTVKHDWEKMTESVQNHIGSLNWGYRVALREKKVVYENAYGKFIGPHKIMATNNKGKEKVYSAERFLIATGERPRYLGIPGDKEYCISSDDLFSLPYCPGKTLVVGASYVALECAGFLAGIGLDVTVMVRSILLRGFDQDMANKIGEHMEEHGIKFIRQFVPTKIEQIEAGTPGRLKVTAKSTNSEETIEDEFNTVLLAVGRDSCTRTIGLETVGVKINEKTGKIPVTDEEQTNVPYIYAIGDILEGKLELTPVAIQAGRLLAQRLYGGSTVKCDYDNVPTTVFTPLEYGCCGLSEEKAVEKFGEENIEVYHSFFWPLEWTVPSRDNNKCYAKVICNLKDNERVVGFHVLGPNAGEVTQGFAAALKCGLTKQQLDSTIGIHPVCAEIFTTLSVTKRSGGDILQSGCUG
# Chain of Thyrotropin receptor (Homo sapiens) (P16473 whole entry, looked up): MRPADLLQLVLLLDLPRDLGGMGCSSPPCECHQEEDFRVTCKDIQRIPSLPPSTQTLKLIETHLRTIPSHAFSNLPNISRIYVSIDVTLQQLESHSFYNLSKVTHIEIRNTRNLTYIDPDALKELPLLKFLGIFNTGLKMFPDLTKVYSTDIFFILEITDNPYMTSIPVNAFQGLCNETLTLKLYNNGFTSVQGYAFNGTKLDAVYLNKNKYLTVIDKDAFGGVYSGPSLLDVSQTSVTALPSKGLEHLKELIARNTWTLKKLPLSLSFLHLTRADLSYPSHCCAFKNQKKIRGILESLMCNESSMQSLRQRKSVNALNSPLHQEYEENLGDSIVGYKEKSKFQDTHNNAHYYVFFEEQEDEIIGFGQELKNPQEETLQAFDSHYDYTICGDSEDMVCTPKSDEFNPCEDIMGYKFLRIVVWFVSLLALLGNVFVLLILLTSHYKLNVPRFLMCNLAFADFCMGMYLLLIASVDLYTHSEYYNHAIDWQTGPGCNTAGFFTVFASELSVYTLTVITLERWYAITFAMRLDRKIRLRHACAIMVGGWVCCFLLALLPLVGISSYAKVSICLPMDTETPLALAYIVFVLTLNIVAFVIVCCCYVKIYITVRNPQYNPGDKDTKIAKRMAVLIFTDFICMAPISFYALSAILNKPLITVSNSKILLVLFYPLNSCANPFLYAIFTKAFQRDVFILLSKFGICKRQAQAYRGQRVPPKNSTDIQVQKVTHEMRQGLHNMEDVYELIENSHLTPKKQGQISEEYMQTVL
# Chain of Methanococcus maripaludis chaperonin (MmCpn) (Q6LX38 1-543): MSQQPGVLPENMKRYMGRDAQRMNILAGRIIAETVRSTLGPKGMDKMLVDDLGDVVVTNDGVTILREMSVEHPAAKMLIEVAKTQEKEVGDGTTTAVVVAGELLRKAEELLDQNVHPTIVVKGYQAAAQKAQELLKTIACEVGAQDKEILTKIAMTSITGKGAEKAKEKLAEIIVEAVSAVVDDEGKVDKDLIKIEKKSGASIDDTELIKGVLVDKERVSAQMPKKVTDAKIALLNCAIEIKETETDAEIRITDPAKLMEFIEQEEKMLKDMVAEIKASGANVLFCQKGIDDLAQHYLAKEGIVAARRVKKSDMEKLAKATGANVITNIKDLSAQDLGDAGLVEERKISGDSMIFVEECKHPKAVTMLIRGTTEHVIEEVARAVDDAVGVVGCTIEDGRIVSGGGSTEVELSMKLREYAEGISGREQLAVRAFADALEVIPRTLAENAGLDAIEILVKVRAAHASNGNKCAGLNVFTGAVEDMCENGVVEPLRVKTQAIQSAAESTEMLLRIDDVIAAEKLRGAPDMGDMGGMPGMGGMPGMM
Structure (SMILES),Potency [1],Potency [2],outcome [3],Potency [4],outcome [5],Potency [6],outcome [7],outcome [8],Potency [9],Potency [10],Potency [11],Potency [12],outcome [13],Potency [14],outcome [15],Potency [16],outcome [17],Potency [18],Potency [19],outcome [20]
CN1C(=O)CC[C@H]1c1cccnc1,inactive,inactive,inactive,inactive,inactive,inactive,inactive,inactive,inactive,inactive,inactive,inactive,inactive,inactive,–,–,–,–,–,–
NC1=NCC2c3ccccc3Cc3ccccc3N12 (stereo not given),inactive,inactive,inactive,inactive,inactive,inactive,inactive,inactive,inactive,inactive,inactive,inactive,inactive,inactive,inactive,–,–,–,–,–
COCCCC/C(=N\OCCN)c1ccc(C(F)(F)F)cc1,inactive,inactive,inactive,inactive,inactive,–,inactive,inactive,inactive,–,inactive,inactive,inactive,–,–,inactive,inactive,–,–,–
COC(=O)[C@H]1[C@H]2C[C@@H]3c4[nH]c5cc(OC)ccc5c4CCN3C[C@H]2C[C@@H](OC(=O)c2cc(OC)c(OC)c(OC)c2)[C@@H]1OC,inactive,inactive,inactive,inactive,inactive,–,inactive,inactive,inactive,inactive,20 µM (active),39.8 µM (active),inactive,inactive,–,11.2 µM (active),inactive,928 nM (active),1.47 µM (active),inactive
CCn1nc(C(=O)O)c(=O)c2cc3c(cc21)OCO3,inactive,inactive,inactive,inactive,inactive,inactive,inactive,inactive,–,–,–,inactive,inactive,inactive,–,inactive,inactive,–,inactive,inactive
NC(=O)c1cn(Cc2c(F)cccc2F)nn1,inactive,inactive,inactive,inactive,inactive,inactive,inactive,inactive,inactive,inactive,inactive,0.006 µM (active),inactive,inactive,–,–,–,–,–,–
CCCCNc1ccc(C(=O)OCCN(C)C)cc1,inactive,inactive,inactive,inactive,inactive,inactive,inactive,inactive,inactive,inactive,inactive,inactive,inactive,inactive,inactive,–,inactive,–,inactive,inactive
CN(C(=O)CCCOc1ccc2[nH]c(=O)ccc2c1)C1CCCCC1,inactive,inactive,inactive,inactive,inactive,–,inactive,inactive,inactive,inactive,inactive,inactive,inactive,inactive,inactive,inactive,inactive,–,inactive,inactive
Cc1ccc(/C(=C\CN2CCCC2)c2ccccn2)cc1,inactive,inactive,inactive,inactive,inactive,inactive,inactive,inactive,inactive,–,–,inactive,–,inactive,inactive,–,inactive,inactive,inactive,–
CN(C)CCOC(=O)COc1ccc(Cl)cc1,inactive,inactive,inactive,inactive,inactive,inactive,inactive,inactive,inactive,inactive,–,inactive,inactive,inactive,–,inactive,inactive,–,–,inactive
C[N+](C)(C)CCCCCCCCCC[N+](C)(C)C,inactive,inactive,inactive,–,inactive,inactive,inactive,inactive,inactive,–,–,inactive,inactive,inactive,inactive,inactive,inactive,329 nM (active),1.04 µM (active),inactive
C[C@]12C=CC(=O)C=C1CC[C@H]1[C@@H]3C[C@@H](O)[C@](O)(C(=O)CO)[C@@]3(C)C[C@H](O)[C@@]12F,inactive,inactive,inactive,inactive,inactive,–,inactive,inactive,–,inactive,inactive,inactive,–,inactive,inactive,inactive,inactive,inactive,inactive,inactive
COc1cc(Cc2cnc(N)nc2N)cc(OC)c1OC,inactive,inactive,inactive,inactive,inactive,inactive,–,inactive,inactive,–,–,–,inactive,inactive,inactive,inactive,inactive,inactive,inactive,inactive
Cc1nnc(SCC2=C(C(=O)O)N3C(=O)[C@@H](NC(=O)Cn4cnnn4)[C@H]3SC2)s1,inactive,inactive,–,inactive,inactive,inactive,inactive,inactive,–,–,–,–,inactive,inactive,–,inactive,inactive,inactive,inactive,inactive
